From PubChem
TEAD-YAP block: TEAD-YAP interaction inhibition; HEK-TIYL cells, TEAD-Gal4/YAP UAS-luciferase luminescence; inhibition, % at 9.12 µM; actives 1.4% (n = 640,000); in the data active = inhibition above about 32%;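 also: 0% = median of test compound wells and 100% = reference inhibitor wells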
GPR151 activ: activators of human GPR151; Q8TDV0; PathHunter beta-arrestin GPR151 cells, luminescence; activation, % at 11.2 µM; actives 1% (n = 650,000); AID 1508602; in the data active = activation above about 4.9%;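 also: 0% = median of compound wells and 100% = cells with positive control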
FBW7 act: activators of human E3 ligase FBW7; Q969H0; AlphaScreen FBW7–phospho-cyclin E peptide binding, activator screen; normalized activity (activation), % at 26.1 µM; actives 0.13% (n = 650,000); in the data active = normalized activity above about 1.9%;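 also: purified mutant Fbw7 with reduced substrate affinity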
MITF primary: inhibitors of human MITF. O75030. AlphaScreen MITF homodimerization, bead proximity signal. inhibition, % at 2.6 µM. actives 0.91% (n = 650,000). AID 1259374; in the data active = inhibition above about 50%;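 also: 0% = vehicle wells with protein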
Target sequence (O75030 whole entry, looked up): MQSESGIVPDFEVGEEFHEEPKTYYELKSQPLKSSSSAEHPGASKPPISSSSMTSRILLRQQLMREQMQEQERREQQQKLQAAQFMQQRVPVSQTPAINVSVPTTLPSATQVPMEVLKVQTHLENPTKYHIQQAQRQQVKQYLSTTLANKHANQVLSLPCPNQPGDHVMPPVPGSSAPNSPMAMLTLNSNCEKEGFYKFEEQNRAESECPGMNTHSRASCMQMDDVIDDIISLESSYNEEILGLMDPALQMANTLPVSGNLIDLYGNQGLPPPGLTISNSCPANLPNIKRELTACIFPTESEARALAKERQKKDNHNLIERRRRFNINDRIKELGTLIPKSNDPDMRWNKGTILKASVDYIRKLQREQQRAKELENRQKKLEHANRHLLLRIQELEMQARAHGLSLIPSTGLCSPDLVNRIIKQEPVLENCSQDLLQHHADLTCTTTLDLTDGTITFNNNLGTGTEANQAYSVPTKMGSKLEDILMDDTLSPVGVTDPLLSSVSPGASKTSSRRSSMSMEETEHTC
GPR151 confirm: confirmation of human GPR151 activators; GPR151 PathHunter beta-arrestin cells, luminescence, 90 min; % of EA-reagent control over plate median; AID 1508609; shares compounds with GPR151 activ; activation, % at 11.2 µM; 6,700 tested, under 10 active;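 active = mean percent activation across replicates above the confirmation screen cutoff of 4.91%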
GPR119 ag: counter-screen for GPR151 activators: effect on human GPR119; shares compounds with GPR151 activ; GPR119 PathHunter beta-arrestin cells, luminescence, 90 min; 0 = compound-well median, 100 = enzyme-acceptor control; activation, % at 11.2 µM; actives 0.3% (n = 6,700); AID 1508611;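 active = mean percent activation in the counterscreen above 29.09%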;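 also: counterscreen on off-target GPR119 to flag nonselective hits from the GPR151 activator screen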
The depositor's hits bear a star; / = no result shown; ! = not active in a repeat. A selection: hits, their analogues and other compounds. The true share with any hit is near 3.5%.

SMILES	TEAD-YAP block	GPR151 activ	FBW7 act	MITF primary	GPR151 confirm	GPR119 ag
COCCNC(=O)/C(C#N)=C/c1c(Oc2cccc(C)c2)nc2c(C)cccn2c1=O	4.5	6.1*	-0.1	-0.5	1.2	1.5
COc1ccc(OC)c(CNc2ncc(-c3ccc(Br)cc3)n2C)c1	2.8	-0.4	0.2	34.8	/	/
CC1=C(C(=O)OCCOc2ccccc2)C(c2cccc(O)c2)C2=C(CC(c3ccccc3)CC2=O)N1 (stereo unspecified)	6.2	14.1*	1.8	7.9	0.2	7.9
CCOC(=O)C1CCN(C(=O)COc2ccccc2)CC1	3.2	0.0	0.0	7.1	/	/
COc1ccc(C(=O)N2CCC(N3CCC(C)CC3)CC2)cc1	7.0	6.5*	0.2	28.5	1.4	-0.9
C=CCn1c(SCc2ccc(OC)c([N+](=O)[O-])c2)nnc1-c1cccc(Br)c1	-7.5	5.0*	-0.1	-18.3	-0.4	-4.2
CC(=O)c1c(C)[nH]c(C(=O)N2CCN(c3ccc(F)cc3)CC2)c1C	-3.2	0.0	-0.1	-1.0	/	/
CCN(CC(=O)NC)S(=O)(=O)c1ccc(Cl)cc1	3.7	7.6*	0.6	6.1	-1.6	-16.7
c1cncc(-c2cc(NCc3ccco3)nc(-c3ccncc3)n2)c1	3.1	5.1*	0.1	17.8	-1.2	-16.0
S=C1Nc2ccccc2C2CC=NN12 (stereo unspecified)	4.1	5.7*	-0.1	4.5	-0.5	-2.4
CCN1CCC(Oc2ccc(-c3ccc(COC)cc3)cc2)CC1	-30.1	4.2	0.0	7.4	/	/
COc1ccc(-c2nc3n(n2)C(c2ccc(OC)cc2OC)C(C(N)=O)=C(C)N3)cc1 (stereo unspecified)	-2.4	7.4*	-0.1	-2.1	0.7	-9.7
CNc1cc([N+](=O)[O-])ccc1N/C=C\C(=O)c1ccc(OC)cc1OC	-19.8	5.8*	0.0	15.8	0.3	-1.4
COc1cc([N+](=O)[O-])c(N2CCOCC2)c([N+](=O)[O-])c1OC	-3.6	5.4*	-0.1	-4.4	-0.3	0.2
CC(C)C(NC(=O)c1ccccc1NC(=O)c1ccccc1)C(=O)N1CCCCC1 (stereo unspecified)	1.2	1.2	0.0	11.4	/	/
CCN(CC)CCCNC(=O)CCN1C(=O)COc2ccccc21	-1.3	-1.1	-0.1	-0.6	/	/
COc1ccccc1N1CCN(c2ncnc3c2cnn3-c2cccc(C)c2)CC1	15.6	2.6	0.2	-6.0	/	/
CC1(C(=O)NC2CCCCCC2)CN(S(C)(=O)=O)CC(=O)N1c1ccc(Cl)cc1 (stereo unspecified)	-2.7	7.7*	0.1	-0.2	-0.7	-11.7
O=[N+]([O-])c1ccc(/C=N/Nc2nc3ccccc3o2)cc1	-24.5	0.8	0.1	-11.7	/	/
Cc1nn(C)c(C)c1-c1nc(Nc2ccc(N3CCOCC3)cc2)c2ncn(Cc3ccc(C(F)(F)F)cc3)c2n1	15.5	-0.5	0.0	1.9	/	/
COCCCNC(=O)c1ccc2c(c1)nc(C)n2-c1ccc(F)c(F)c1	3.2	0.1	0.1	7.0	/	/
CCNC(=O)c1c(O)c2cccc3c2n(c1=O)CCC3	-2.2	-0.3	-0.1	1.9	/	/
COC(=O)C(=Cc1cc(OC)c(O)c([N+](=O)[O-])c1)C(=O)OC	4.2	5.7*	0.1	20.5	0.4	7.9
Cc1ccccc1CC(=O)Nc1cnc2cnc(-c3cccc(C(=O)NCCO)c3)cn12	-12.6	0.0	-0.1	-19.7	/	/
[O-][n+]1ccccc1SSc1cccc[n+]1[O-]	96.2*	6.9*	0.3	0.7	-1.3	-13.8
SMILES	TEAD-YAP block	GPR151 activ	FBW7 act	MITF primary	GPR151 confirm	GPR119 ag
COc1cccc(C(=O)Nc2ccc(Cl)cc2C(=O)O)c1	7.4	-3.5	0.1	7.2	/	/
COc1ccc(-c2cc(C(=O)NCC(C)C)on2)cc1OC	-31.7	7.8*	0.0	-7.2	-0.1	1.0
N#CCSc1nnc2sc3ccccc3n12	-9.4	5.2*	-0.1	-5.5	0.0	-1.6
Nc1c(Cl)ncnc1N1CCOCC1	6.6	0.1	0.0	18.3	/	/
Cc1c(C(=O)Nc2cccc(NC(=O)c3cccs3)c2)cccc1[N+](=O)[O-]	-2.8	5.5*	-0.2	-26.6	-1.4	-7.8
CCc1ccc(OCC(=O)NS(=O)(=O)c2ccc(Cl)cc2)cc1	7.0	1.0	0.4	16.3	/	/
O=C(Nc1ccccc1O)c1ccc(N2C(=O)C3C4C=CC(C4)C3C2=O)cc1 (stereo unspecified)	-126.0	1.3	0.0	-2.1	/	/
CCOC(=O)c1ccc(NC(=S)NNC(=O)Cc2cccn2C)cc1	2.7	10.0*	0.0	9.6	0.9	6.8
Cc1sc(NC(=O)CN(Cc2ccc(F)cc2)C(=O)c2ccccc2)c(C(N)=O)c1C	18.8	-0.6	0.0	-26.1	/	/
O=c1[nH]cnc2c1[nH]c1ccccc12	19.3	8.7*	0.4	8.9	-0.8	7.3
CCOC(=O)CCN1C(=O)/C(=C\c2cc(OC)c(OC)c(OC)c2)SC1=S	-2.6	-0.2	-0.1	-5.9	/	/
CCOc1cc(C=O)ccc1OCCOc1ccccc1OC	6.6	10.8*	-0.2	-2.1	1.1	11.9
O=C(CCn1nc(-c2ccccc2)c2ccccc2c1=O)NCc1ccccc1	-6.6	18.4*	-0.1	2.7	0.7	-0.9
O=C(NNC(=S)NCc1ccccc1)c1ccc(Br)o1	6.6	6.3*	0.0	3.2	-0.7	-2.9
COc1cc2c(cc1/C=C(/C#N)c1ccc([N+](=O)[O-])cc1)OCO2	-8.2	0.8	-0.1	-10.3	/	/
O=C(CN(CC1CCCO1)C(=O)CCC(=O)Nc1ccccn1)NCC1CCCO1 (stereo unspecified)	1.6	5.0*	-0.1	-7.0	0.7	5.1
CC(Nc1nc(CN(C)C2CCOCC2)nc2ccccc12)c1ccc(F)cc1 (stereo unspecified)	2.7	7.7*	0.1	1.8	0.8	8.2
CCNC(=O)/C(C#N)=C/c1c(Oc2cccc(C)c2)nc2ccccn2c1=O	24.0	-6.5	0.2	20.0	/	/
c1ccc2oc(NC3=NCN(C4CCCCC4)CN3)nc2c1	-13.5	9.9*	0.1	-9.4	1.4	4.5
CCCCc1cc(=O)oc2c(C)c(OCC(=O)c3ccc(F)cc3)ccc12	-12.4	0.6	0.3	2.6	/	/
CCN=c1scc(-c2ccco2)n1/N=C/c1ccc(C#N)cc1	-12.8	0.1	0.1	5.4	/	/
COc1ccc(OC)c(CCNC(=O)C(Cc2ccccc2)N2Cc3ccccc3C2=O)c1 (stereo unspecified)	-6.6	0.1	0.2	11.9	/	/
